# According to PubChem BioAssay:
# Unmarked numbers belong to inactive results. Activity calls are given as the source filed them. Cut-off read from the data, not from the text of the source, unless noted: active = inhibition above about 44%; inactive = the rest.
# Legend:
# [1] = StAR promoter reporter inhibitors, counter-screen for LRH-1 inverse agonist project, cell-based, luminescence, high throughput (AID 651611; in the data active = inhibition above about 28%); conditions: StAR promoter luciferase reporter counterscreen, at 3.6 µM, active compounds read high
# [2] = target: Nuclear receptor subfamily 5 group A member 2 (Homo sapiens) (UniProt O00482); test: LRH-1 (NR5A2) inverse agonists, retest, confirmation, cell-based, luminescence (AID 651613; in the data active = inhibition above about 42%;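 note: HEK293T cells co-transfected with LRH-1 and StAR promoter luciferase reporter; 0% = vehicle wells and 100% = parental cells lacking receptor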); conditions: cell-based LRH-1 luciferase reporter, inverse agonism; at 3.6 µM; active compounds read high
# Chain of Nuclear receptor subfamily 5 group A member 2 (Homo sapiens) (O00482 whole entry, looked up): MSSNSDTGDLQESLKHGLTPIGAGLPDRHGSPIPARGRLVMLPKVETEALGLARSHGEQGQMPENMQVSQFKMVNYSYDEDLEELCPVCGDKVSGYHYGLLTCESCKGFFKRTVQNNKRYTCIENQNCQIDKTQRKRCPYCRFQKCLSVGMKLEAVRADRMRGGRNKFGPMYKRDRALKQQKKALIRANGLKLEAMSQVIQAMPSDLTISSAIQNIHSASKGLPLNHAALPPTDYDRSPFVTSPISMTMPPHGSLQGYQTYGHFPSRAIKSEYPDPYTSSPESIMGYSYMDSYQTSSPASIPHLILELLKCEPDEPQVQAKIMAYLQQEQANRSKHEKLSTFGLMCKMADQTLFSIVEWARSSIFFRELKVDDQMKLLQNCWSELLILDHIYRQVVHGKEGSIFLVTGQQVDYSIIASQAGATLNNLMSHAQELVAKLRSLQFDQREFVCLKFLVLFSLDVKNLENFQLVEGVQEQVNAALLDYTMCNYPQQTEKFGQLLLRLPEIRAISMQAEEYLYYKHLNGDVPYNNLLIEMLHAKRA
# [3] = target: Steroidogenic factor 1 (Homo sapiens) (UniProt Q13285); test: SF1 (NR5A1) inverse agonists, counter-screen for LRH-1 inverse agonist project, cell-based, luminescence, high throughput (AID 651614); conditions: cell-based SF1 luciferase reporter, at 3.6 µM, active compounds read high;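 note: cells cotransfected with StAR promoter reporter and SF1 expression vector; 0% = vehicle on cells with receptor and 100% = vehicle on cells lacking receptor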
# Chain of Steroidogenic factor 1 (Homo sapiens) (Q13285 whole entry, looked up, the tested form may be a part): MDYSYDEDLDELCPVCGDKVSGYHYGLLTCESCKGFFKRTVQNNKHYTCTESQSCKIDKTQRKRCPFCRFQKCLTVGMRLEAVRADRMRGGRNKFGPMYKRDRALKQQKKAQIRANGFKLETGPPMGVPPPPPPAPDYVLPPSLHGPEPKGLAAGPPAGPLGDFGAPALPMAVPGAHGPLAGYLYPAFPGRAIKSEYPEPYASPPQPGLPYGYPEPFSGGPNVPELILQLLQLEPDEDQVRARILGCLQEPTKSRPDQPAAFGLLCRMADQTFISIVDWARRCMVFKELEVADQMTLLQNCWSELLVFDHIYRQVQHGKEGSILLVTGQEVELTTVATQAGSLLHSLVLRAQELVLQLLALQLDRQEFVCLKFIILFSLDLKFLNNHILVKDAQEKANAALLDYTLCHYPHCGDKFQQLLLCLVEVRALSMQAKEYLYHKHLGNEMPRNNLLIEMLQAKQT
# [4] = VP16 transactivation reporter inhibitors, counter-screen for LRH-1 inverse agonist project, cell-based, luminescence, high throughput (AID 651615; in the data active = inhibition above about 33%); conditions: Gal4-VP16 luciferase reporter cells, at 3.6 µM, active compounds read high
Compound,inhibition [1],inhibition [2],inhibition [3],inhibition [4]
O=C1c2cc(F)ccc2-n2c1nc1ccccc1c2=O,50.5% (active),72.4% (active),73.9% (active),67.9% (active)
Cc1cc(C(=O)NC2CCCc3c2cnn3-c2cccc(C)c2C)n(C)n1 (stereo unspecified),33.4% (active),68.2% (active),58.4% (active),59.1% (active)
O=C(Nc1ccccc1C(=O)Nc1nccs1)c1ccccc1,15.4%,52.8% (active),47.8% (active),2.34%
Cc1c(NC(=O)C(C)OC(=O)c2ccc([N+](=O)[O-])s2)c(=O)n(-c2ccccc2)n1C (stereo unspecified),20%,23.3%,19.4%,-10.5%
CCC(=O)N1CCN(c2ccc(Cl)cc2NC(=O)c2ccc([N+](=O)[O-])o2)CC1,22.8%,64.7% (active),61.9% (active),4.86%
On1ccccc1=S,86.8% (active),83.1% (active),82.3% (active),87.5% (active)
Cc1cccc(OCC(=O)Nc2ccncc2)c1C,6.9%,60% (active),61.9% (active),36.1% (active)
CCc1ccccc1NC(=O)CSc1nnc([C@@H](NC(=O)OC(C)(C)C)C(C)C)o1,5.95%,45.9% (active),45.9% (active),0.4%
CCOc1ccc(S(=O)(=O)NCc2ccncc2)cc1,25.8%,61.1% (active),59.4% (active),51.8% (active)
CC(=O)C(C(C)=O)c1c(Cl)c(O)c(O)c2c(C(=O)c3ccccc3)coc12,73.1% (active),100% (active),92.8% (active),90.2% (active)
CCOC(=O)c1cc(C#N)c(N2CCCCC2)nc1-c1ccccc1,8.89%,53.8% (active),40.6%,-5.07%
Cc1ccc(NC(=O)CSc2nsc(SCC(=O)Nc3ccc(C)cc3C)c2C#N)c(C)c1,13.3%,46.1% (active),34.5%,-0.96%
CSc1ccc(COC(=O)c2cc([N+](=O)[O-])ccc2N2CCOCC2)cc1,61.7% (active),57.5% (active),65.8% (active),36.6% (active)
O=C(COc1ccc2c3c(c(=O)oc2c1)CCCC3)NCCN1CCOCC1,0.51%,41.4% (active),23.5%,-1.02%
CC(=O)Nc1ccc(NC(=O)COC(=O)c2ccc([N+](=O)[O-])o2)cc1,12.7%,60.1% (active),51.9% (active),-5.51%
O=C(COc1ccc2c3c(c(=O)oc2c1)CCC3)NCc1ccncc1,0.83%,50% (active),41.4%,-2.51%
C/C(=N\N1CCN(c2ccc(Cl)cc2)CC1)c1cccc([N+](=O)[O-])c1,12.5%,15.8%,21.2%,8.61%
O=c1[nH]c2cc3ccccc3cc2nc1-c1nnnn1C1CCCC1,33.8% (active),33.4%,44.6% (active),8.72%
CCCCCCCN(C(=O)CCl)c1ccccc1C,21%,49.9% (active),42.9% (active),-8.25%
